# USP28 inh: blocks human USP28 ubiquitin-rhodamine cleavage. Q96RU2. purified USP28, Ub-rhodamine cleavage fluorescence, 30 min. inhibition, % at 25 µM. 47,000 compounds, 3% hits. AID 1645857
# USP30 block: inhibitors of human USP30 deubiquitinase; inhibition, % at 25 µM; 47,000 compounds, 5.3% hits; purified USP30, Ub-rhodamine cleavage fluorescence; AID 1645860; Q70CQ3
# OTUD3 inh: human OTUD3 deubiquitinase inhibition; Q5T2D3; purified OTUD3, Ub-rhodamine fluorescence, 2 h; inhibition, % at 25 µM; 47,000 compounds, 0.7% hits
# Target sequence (Q5T2D3 whole entry, looked up): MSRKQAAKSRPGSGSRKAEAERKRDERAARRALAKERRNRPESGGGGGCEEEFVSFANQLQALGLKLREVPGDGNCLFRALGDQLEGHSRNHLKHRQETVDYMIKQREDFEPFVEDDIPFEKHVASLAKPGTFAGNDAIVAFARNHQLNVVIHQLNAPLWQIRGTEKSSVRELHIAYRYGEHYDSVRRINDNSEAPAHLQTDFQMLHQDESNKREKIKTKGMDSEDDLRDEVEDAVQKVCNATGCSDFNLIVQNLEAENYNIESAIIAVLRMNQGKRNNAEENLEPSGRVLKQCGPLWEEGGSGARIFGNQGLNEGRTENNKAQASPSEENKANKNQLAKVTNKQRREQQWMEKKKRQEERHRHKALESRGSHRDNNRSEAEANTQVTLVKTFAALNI
# USP17 inh: inhibitors of human USP17 deubiquitinase | A8MUK1 | purified USP17, Ub-rhodamine cleavage fluorescence, 3 h | inhibition, % at 50 µM | 47,000 compounds, 6.5% hits
# The depositor's hits bear a star; . = not tested or not shown. The list is not random: actives were taken first. Their share in the collection is about 11%. No stated cut-off is given here; in the data, active means inhibition above about 30%; inactive means the rest.
SMILES,USP28 inh,USP30 block,OTUD3 inh,USP17 inh
CCn1cc2c(n1)c(=O)n(Cc1ccccc1)c(=O)n2CC(=O)Nc1ccc(C)cc1C,16,33*,9,36*
Cc1noc(C)c1S(=O)(=O)Nc1ccc(C(=O)Nc2ccc3c(c2)OCCO3)cc1,85*,0,0,13
Cc1ccc(NC(=O)CCc2nc(CSc3nnc(-c4ccccc4)o3)no2)cc1C,14,31*,15,8
COCCn1cc(CN2CCC(O)(c3ccccc3F)CC2)c2ccccc21,26,35*,19,9
COc1ccccc1CNC(=O)c1ccccc1OCc1ccc(F)cc1,29,38*,27,27
CCN1CCCC1CN(Cc1cc2ccc(C)c(C)c2[nH]c1=O)C(=O)NCc1ccccc1 (stereo not drawn),-36,-217,-52,7
O=C1NC(C(=O)O)=CC(c2ccc3c(c2)OCO3)N1 (stereo not drawn),-4,0,0,-9
Fc1ccc(-c2nc(C3CC3)ncc2-c2nnnn2-c2ccccc2)c(F)c1,13,19,10,12
O=C(CSc1nnc(-c2cc3ccccc3[nH]2)o1)Nc1cccc(F)c1,-21,-85,-22,-38
CC(C)c1ccc(NC(=O)c2ccc(C3Nc4ccccc4S(=O)(=O)N3)cc2)cc1 (stereo not drawn),21,51*,0,65*
c1ccc2cc(Sc3ncnc4c3oc3ccccc34)ccc2c1,0,7,2,5
CC(=O)Nc1cccc(C(=O)Nc2ccc(N3CCCC3=O)cc2)c1,22,25,17,13
Cc1ccc(COc2cc(C(=O)NC(C)C)c3ccccc3n2)cc1,12,35*,8,10
O=C(O)c1ccccc1Cc1nc2scc(-c3ccccc3)c2c(=O)[nH]1,7,7,13,14
Fc1cccc(Cn2cc(-c3noc(-c4ccncc4)n3)nn2)c1,12,-7,8,66*
Cc1ccc(NC(=O)c2ccc3c(c2)N(S(C)(=O)=O)CC3)cc1,50*,14,0,51*
CCOc1ccc2nc(NC(=O)C3CCN(S(=O)(=O)c4ccc5c(c4)CC(C)N5C(C)=O)CC3)sc2c1 (stereo not drawn),-11,50*,-11,13
CCCC(=O)Nc1nc2ccc(CCC(=O)Nc3cccc(OC)c3)cc2s1,6,18,-1,2
CSc1nnc(-c2csc(-c3cccc(C(F)(F)F)c3)n2)n1C,78*,94*,7,68*
CCC/C=C\C#CC/C=C\CCCCCCCC(=O)O,69*,-87,58*,63*
CCC1(CC)Oc2ccc(C(=O)CCN(C)C)cc2O1,14,35*,27,7
C[C@@H]1OC(O[C@@H]2C[C@H](c3ccc4c(c3O)C(=O)C3=C(C4=O)[C@@]4(OC5CC[C@H](O)[C@H](C)O5)C(=O)C[C@](C)(O)C[C@@]4(O)C=C3)O[C@H](C)C2O)CC[C@@H]1O[C@H]1C[C@@H](O)[C@H](O)[C@@H](C)O1 (stereo partly drawn),-200,-389,-85,-45
CNC(=O)c1cc(C2CN(C(=O)c3ccccc3)CCO2)nc2ccccc12 (stereo not drawn),0,3,5,5
O=C(CC1C(=O)N(Cc2ccccc2)c2nc3ccccc3n21)NCCc1ccccc1 (stereo not drawn),10,60*,16,22
Cc1nccc(C2CCCN(C(=O)CCc3nc4ccccc4[nH]3)C2)n1 (stereo not drawn),-16,-11,-1,1
SMILES,USP28 inh,USP30 block,OTUD3 inh,USP17 inh
Cc1ccc(-n2c(-c3ccccc3)cn3c4c(=O)[nH]c(=O)n(C)c4nc23)cc1Cl,16,34*,10,52*
Cc1ccc(OCC(=O)Nc2onc3c2CCCC3)cc1C,30*,21,11,6
Fc1ccc(Cc2nc(-c3ccnc(N4CCCC4)c3)no2)cc1,48*,0,-3,-9
Cc1ccc(OCC(=O)N2CCC(c3nc4c(nnn4Cc4cccc(F)c4)c(=O)[nH]3)CC2)cc1,16,22,4,19
CC(C)C12CN3CC(C(C)C)(CN(C1)C3[C@@H](O)[C@H](O)[C@H](O)[C@@H](O)CO)C2=O (stereo partly drawn),11,30*,22,7
CCOc1nc2cccnc2n(CC(=O)Nc2ccccc2CC)c1=O,-33,-175,-45,-20
COCCN1CCCC[C@]2(C[C@H](CO)[C@H](c3ccccc3)N2C(=O)c2ccccc2)C1=O,-2,-1,4,-3
Cc1cc(C)cc(C(=O)OCC(=O)Nc2ccc3c(c2)OCCO3)c1,2,14,-1,5
O=C(C1CN(C(=O)Cn2cnc3ccccc3c2=O)c2ccccc2O1)N1CCOCC1 (stereo not drawn),-21,-27,-13,-9
COC(=O)CCCNC(=O)C1c2ccccc2C(=O)N(Cc2ccccc2)C12CCCC2 (stereo not drawn),-11,-33,-6,19
Cc1c(Cl)cccc1NC(=O)CN1CCN(Cc2ccc(F)cc2Cl)S1(=O)=O,0,19,3,11
Cc1ccc(C2=Nc3ccccc3N(CC(=O)Nc3cccc(C)c3C)C(=O)C2)cc1C,32*,34*,31*,36*
O=c1c(NCc2ccccc2Cl)nccn1Cc1ccc(F)cc1,30*,30*,26,19
Cc1nc(-c2cccc(NC(=O)c3ccccc3F)c2)no1,21,0,-1,2
CNC1C(O)C(OC2OC(C(C)N)CCC2N)C(N)C(O)C1OC (stereo not drawn),-11,-35,-12,-17
CC(=O)Nc1cccc(Nc2nnc(-n3nc(C)cc3C)c3ccccc23)c1,-13,-10,-7,-3
Cc1nnc(NCCO)c2c1nnn2Cc1ccccc1Cl,10,0,-1,-6
Cc1ccccc1OCCC(=O)Nc1cccc(S(=O)(=O)Nc2ccccc2Cl)c1,29,26,17,55*
Cc1cc2nc(SCC(=O)c3ccc(O)cc3)[nH]c2cc1C,10,27,20,49*
Cc1cccc(NS(=O)(=O)c2ccc(N3CCCCS3(=O)=O)cc2)c1,3,20,9,7
Cc1ccc(N2CC(c3nc4ccccc4n3CCCCOc3ccccc3)CC2=O)cc1 (stereo not drawn),22,52*,26,17
Cc1cccc(NC(=O)c2ccc(N3C(=O)C(C)CS3(=O)=O)cc2)c1C (stereo not drawn),.,.,3,34*
CN1C(=O)COc2cc(-c3noc(C(=O)NCc4ccc(F)cc4)n3)ccc21,11,76*,29,54*
COc1cccc(S(=O)(=O)N2CCCn3nnc(COCC4CC4)c3C2)c1,-1,19,6,2
Cc1nonc1COc1ccccc1C(=O)N1CCC[C@]2(C[C@@H](Oc3cccc(F)c3)CO2)C1,-18,-4,2,-3
SMILES,USP28 inh,USP30 block,OTUD3 inh,USP17 inh
O=C(O)CCn1cnc2c(-c3ccccc3)noc2c1=O,-5,-12,-1,-1
O=C(Nc1ccccc1)Nc1ccc2ncccc2c1,7,-17,-6,-20
Cc1cccc(NS(=O)(=O)c2cc3[nH]c4c(c3cc2C)C(=O)CC(C)(C)C4)c1,4,20,-4,36*
CCC1(c2ccccc2)NC(=O)N(CC(=O)N(c2ccccc2)C(C)C)C1=O (stereo not drawn),16,37*,14,13
Cc1ccc2[nH]c3c(=O)n(Cc4cccnc4)cnc3c2c1,7,17,4,34*
COc1ccc(C2CC(=O)c3cnc(NCC4CCCO4)nc3C2)cc1OC (stereo not drawn),14,30*,15,16

# Screening data as filed in PubChem BioAssay.
